# Out of some 320,000 compounds screened, about 2,100 (0.66%) were called active. Not shown: some 53% with an inconclusive outcome. The call rests on the fitted dose curve; in most records, active means well fitted inhibition curve with a large enough effect in the signal ratio, with a control signal flat (not every such curve was filed as active); inconclusive means small, poorly fitted or top-dose-only effect, or effect the other way, or a change in a side signal; inactive means flat fitted curve, though single readings scatter; the % refers to the signal ratio. The full list was thinned out, with actives kept by preference.
# Assay: qHTS Assay for Lipid Storage Modulators in Drosophila S3 Cells;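 on cell number change: cells counted by Cell Tracker Red CMTPX staining in the red channel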; on lipid storage change, negative = inhibition: on the % scale 0 is the no-effect control and ±100 the full control effect
# Conditions: BODIPY lipid droplet fluorescence, 18-24 h, cells fed with added oleic acid; cell number change: measured here: cell count max response; series mostly up to 46.1 µM; lipid storage change, negative = inhibition: at the top concentration
# Description: NIH Molecular Libraries Probe Production Centers Network [MLPCN] NIH Chemical Genomics Center [NCGC] MLPCN Grant: 1 R03 MH085686-01 Assay Submitter (PI): Beller, Mathias; Max-Planck-Institut fur Biophysikalische Chemie NCGC Assay Overview: Storing lipids as a reservoir for energy or the anabolism of elementary metabolites is a common feature of probably all cells and is conserved from bacteria to humans. The universal cellular lipid storage organelle is the so-called lipid storage droplet (LD). Although ubiquitous, LDs share a simple structure composed of a hydrophobic core that harbors the storage lipids, which is shielded by a droplet-specific phospholipid monolayer to which proteins are attached. The current model of LD biogenesis involves an incorporation of the lipid core into the membrane leaflets of the endoplasmic reticulum (ER) followed by a subsequent budding-like maturation of a LD, which ultimately pinches off. Once released, LD volume can increase by localized lipogenesis or fusion of existing droplet. Storage lipids are re-mobilized enzymatically by lipase activity. Lipase regulation in the adipocyte is heavily studied and involves multiple components including catecholamine signaling, the LD-associated proteins Perilipin and comparative gene identification (CGI-58) and at least two lipases named hormone sensitive lipase (HSL) and adipocyte triglyceride lipase (ATGL). LD regulation outside of the adipocyte is poorly understood and only few components are known. However, there is an urgent need to learn more about ectopic fat depots as mislocalized storage of lipids, for example in the liver or muscle, is an eminent health problem associated with insulin resistance or the metabolic syndrome. We developed a laser-scanning cytometer assay to enable 1,536-well screening and combined the results of the small molecules screen with an RNAi database based on lipid storage.
# Triacsin C (Sigma-Aldrich T-4540), an inhibitor of long-chain fatty acyl CoA synthetase that blocks synthesis of triglycerides, was used as a positive control for lipid under-storage. A total of 23 nL of compound solution of different concentrations were transferred to the assay plates using a Kalypsys pin tool equipped with a 1,536-pin array containing 10-nL slotted pins (FP1S10, 0.457-mm diameter, 50.8 mm long; V&P Scientific). One microliter of oleic acid (400 uM) was added, and the plate was lidded with stainless steel rubber gasket lined lids containing pinholes. […] Fluorescence was detected by excitation of the fluorophores with a 488-nm laser on an Acumen Explorer (TTP Lab Tech). The total intensity in channel 2 (500-530 nm) reflected lipid droplet accumulation. Cells were detected using channel 3 (575-640 nm) with 5-um width and 100-um depth filters. The ratio of the number of objects in PMT channel 2 over the number of objects in PMT channel 3 was also calculated. Percent activity was computed relative to an internal control (100% inhibited lipid droplet deposition due to the presence of 20 uM Triacsin C), which was added to 32 wells/plate.
# Potency means the concentration at half of the fitted maximal effect.
Structure (SMILES),"lipid storage change, negative = inhibition",cell number change [%],Potency,outcome
COc1ccc(CCN(Cc2ccc(C(C)C)cc2)S(=O)(=O)c2ccc(S(=O)(=O)N(C)C)cc2)cc1OC,0.0067% (inactive),-3.06,–,–
COCCOC(=O)c1c(NC(=O)CNc2ccc(C)c(F)c2)sc(C(N)=O)c1C,9.19% (inactive),3.82,–,–
O=C(c1ccccc1)N1CCN(c2ccccc2F)CC1,–,–,–,inactive
Cc1ccc2ncnc(Nc3cccc(C(=O)O)c3)c2c1,-2% (inactive),-1.09,–,–
CC(Sc1cccc(C(F)(F)F)c1)C(=O)NC(N)=O (stereo not drawn),–,10.6,–,inactive
Cc1c(OCC(=O)NCC(O)c2ccccc2)ccc2c(-c3ccccc3)cc(=O)oc12 (stereo not drawn),–,-9.69,16.4 µM (active),–
CCCCN(C(=O)c1cccc(S(=O)(=O)N2CC(C)OC(C)C2)c1)c1c(N)n(CCCC)c(=O)[nH]c1=O (stereo not drawn),7.24% (inactive),6.37,–,–
O=C(O)c1nn(CC(=O)N2CCN(c3ncc(C(F)(F)F)cc3Cl)CC2)c(=O)c2ccccc12,–,-1.8,0.82 µM (active),–
Cc1ccc(C2NC(c3ccc(C)cc3)C([N+](=O)[O-])C(C)(C)C2[N+](=O)[O-])cc1 (stereo not drawn),–,-8.86,–,inactive
Cc1nn(CC(=O)OCC(=O)Nc2c(C(C)C)cccc2C(C)C)c(C)c1[N+](=O)[O-],-9.28% (inactive),13.1,–,–
Cc1ccc(C(=O)Nc2ccc(C(F)(F)F)n(C)c2=O)cc1,9.63% (inactive),11.7,–,–
Cc1ccc(C(NC(=O)N2CC(C)OC(C)C2)C(Cl)Cl)cc1F (stereo not drawn),–,-1.54,–,inactive
C=CCOc1ccc(/C=N/N2C(=O)C(CC(=O)Nc3ccc(F)cc3F)SC2=NC)cc1 (stereo not drawn),–,23,18.4 µM (active),–
CCOC(=O)[C@@H]1[C@H]2COc3ccccc3[C@H]2N2C(=O)N(c3ccc(C(F)(F)F)cc3)C(=O)[C@]12C,–,21.9,1.46 µM (active),–
CN(C(=O)CSc1nnc(-c2ccccc2)n1C)C1CCS(=O)(=O)C1 (stereo not drawn),14.6% (inactive),–,–,–
O=C(O)C1C2C=CC(O2)C1C(=O)Nc1ccc(S(=O)(=O)N2CCc3ccccc32)cc1 (stereo not drawn),–,-9.33,–,inactive
Cc1ccc(OCCCC(=O)Nc2ccc(N3CCOCC3)cc2)c(C)c1,–,–,–,inactive
O=C(Nc1cc(S(=O)(=O)N2CCOCC2)ccc1O)c1ccco1,-7.19% (inactive),-13.8,–,–
COc1ccc(Oc2cccc(Cl)c2CNC(=O)CCCC(=O)O)cc1,19% (inactive),-4.23,–,–
CN(C)S(=O)(=O)Nc1cc(F)cc(F)c1,–,-8.31,–,inactive
Cc1cc(C)n2nc(C(=O)NNC(=O)c3ccccc3)nc2n1,9.61% (inactive),14,–,–
Cc1oc2c(cc(NS(=O)(=O)c3ccc4c5c(cccc35)C(=O)N4)c3ccccc32)c1C(=O)OC(C)C,-3.12% (inactive),10.8,–,–
O=C(CSc1ccccn1)N1CCN(c2ncc(C(F)(F)F)cc2Cl)CC1,4.42% (inactive),6.61,–,–
O=C1Cc2ccccc2C(=O)N1c1ccccc1,–,9.57,10.3 µM (active),–

Structure (SMILES),"lipid storage change, negative = inhibition",cell number change [%],Potency,outcome
Cc1ccccc1NC(=O)C(C)c1cccc(C(=O)c2ccccc2)c1 (stereo not drawn),-6.86% (inactive),28.9,–,–
O=C(CNc1cccc(S(=O)(=O)N2CCCC2)c1)Nc1ccc(F)c(F)c1,–,2.77,–,inactive
S=C1NCCOCCNC(=S)NCCOCCOCCN1,-11.6% (inactive),28,–,–
CNC(=O)/C(=C\c1cccc(Oc2ccccc2)c1)NC(=O)c1ccccc1,-0.332% (inactive),2.1,–,–
COC(=O)C1CCN(Cc2cc(=O)oc3cc(C)c(Cl)cc23)CC1,11.8% (inactive),14.6,–,–
COc1cccc(C(=O)OC2CCCN(C)C2)c1 (stereo not drawn),–,-20.8,23.1 µM (active),–
CCOc1ccc2oc(C(=O)OCC(=O)NC(=O)NC)c(C)c2c1,-6.75% (inactive),-6.07,–,–
Cc1ccc(S(=O)(=O)N2CCOCC2)cc1NC(=O)COc1ccc2c(C)cc(=O)oc2c1,–,–,–,inactive
CNC(=S)N/N=C/c1cn(Cc2ccc(F)cc2)c2ccccc12,22.5% (inactive),-3.02,–,–
O=C(COc1ccc(-c2ccccc2)cc1)NNC(=O)Nc1ccc(F)cc1F,8.38% (inactive),–,–,–
COc1ccc(Cl)cc1NC(=O)C(C)OC(=O)C1=NNC(=O)CC1 (stereo not drawn),13.5% (inactive),-0.986,–,–
COc1ccccc1CCNC(=O)c1cc(-c2ccncc2)nc2ccc(Br)cc12,–,-14.5,–,inactive
CCN(C(=O)COC(=O)/C=C/c1ccc(O)c(OC)c1)C1CCS(=O)(=O)C1 (stereo not drawn),–,-23.9,13 µM (active),–
CC(/C=C/c1ccccc1)=N/NC(=O)c1cnccn1,8.89% (inactive),9.37,–,–
O=[N+]([O-])c1cccc(-c2nnc3n2CCCCC3)c1,–,8.75,–,inactive
O=C(CN1CCCCC1)N1N=C(c2cccs2)CC1c1cccs1 (stereo not drawn),-0.409% (inactive),18.5,–,–
CCC(C)(C)NC(=O)C(c1ccc(F)cc1)N(CCOC)C(=O)CCC(=O)Nc1nccs1 (stereo not drawn),–,3.04,14.6 µM (active),–
CC(=O)Nc1cccc(C(=O)NC2CCCc3c2cnn3-c2ccc(C(C)(C)C)cc2)c1 (stereo not drawn),-8.75% (inactive),-22.8,–,–
COc1ccc(S(=O)(=O)N(C)c2ccc(C(N)=O)cc2)cc1,–,–,18.4 µM (active),–
OC(COc1ccc(OCC(O)CN2CCCCCC2)cc1)CN1CCCCCC1 (stereo not drawn),13.9% (inactive),-8.16,–,–
Cc1cc(C(=O)NCCCN2CCN(c3cc(Cl)ccc3C)CC2)n(-c2ccccc2)n1,-3.15% [at 9.22 µM] (inactive),12.1,–,–
CCOC(=O)CSC1=NC(=O)/C(=C/c2ccc(Br)cc2)S1,7.04% (inactive),1.95,–,–
Cc1sc(NC(=O)/C=C/c2ccco2)c(C(=O)O)c1C,-1.31% (inactive),4.19,–,–

# Source: PubChem BioAssay AID2685 (National Center for Advancing Translational Sciences (NCATS), 2010)
